Source: the supplement of paper PMC10646978
± gives the standard deviation.

What was measured:
Details in all cases: modulator concentration 10 µM
[1] = test system: RAW-Dual (murine macrophage reporter line); assay: NF-kB reporter (SEAP) activity fold change vs agonist alone; higher = enhanced NF-kB activity
Procedure, shortened: (§1)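 Overnight stimulation with a PRR agonist followed pre-incubation for 1 hour at 37 °C with compound at 10 μM final. This was done in RAW-Dual murine macrophage reporter cells seeded at 50 000 per well in 384-well plates. NF-κB (SEAP, QUANTI-Blue absorbance at 620 nm) and IRF (Lucia luciferase, QUANTI-Luc luminescence) were read from the supernatant. Each reporter's fold change relative to the mean agonist-only control on the same plate was averaged over replicate plates.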

[2] = test system: RAW-Dual (murine macrophage reporter line); assay: IRF reporter (Lucia luciferase) activity fold change vs agonist alone; higher = enhanced IRF activity
Procedure, shortened: as §1

[3] = test system: RAW-Dual (murine macrophage reporter line); assay: viability score (confluency relative to resting cells, overnight) (fraction); higher = more viable, active = viable (0.7 or more)
Procedure, shortened: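 Confluency was the readout: RAW-Dual macrophages were imaged with IncuCyte after an overnight exposure to compound at 10 μM final. IncuCyte software produced two masks over all imaged wells. The viability score expresses confluency against resting cells, and both masks had to exceed 70% of resting cells for a compound to meet the cutoff.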

[4] = agonist: CpG ODN 1826 0.5 ug/mL

Compound	NF-kB reporter [1, 4]	NF-kB reporter ([1]; agonist: LPS 0.1 ug/mL)	NF-kB reporter ([1]; agonist: MPLA […])	IRF reporter ([2]; agonist: 3'3'-cGAMP 10 ug/mL)	IRF reporter ([2]; agonist: LPS 0.1 ug/mL)	IRF reporter ([2]; agonist: MPLA […])	viability score [3]
CC(C)NCC(O)COc1cccc2[nH]ccc12 (stereo not given) [Prestw-90]	1.59 ± 0.38	0.968 ± 0.068	1.13 ± 0.13	1.01 ± 0.046	1.17 ± 0.13	1.17 ± 0.11	0.985 (active)
Cn1c(=O)c2c(ncn2CC(O)CO)n(C)c1=O (stereo not given)	1.02 ± 0.2	1.2 ± 0.35	1.08 ± 0.18	0.887 ± 0.066	1.32 ± 0.21	1.29 ± 0.23	0.996 (active)
CCOc1ccc2nc(SC(c3ccccc3)c3ccccc3)sc2c1	1.01 ± 0.17	0.967 ± 0.099	0.974 ± 0.14	1.01 ± 0.036	1.2 ± 0.18	1.04 ± 0.31	0.661 (inactive)
COc1ccc(NC(=O)CN(c2ccc(C)c(C)c2)S(C)(=O)=O)cc1Cl	0.912 ± 0.096	1.14 ± 0.12	0.886 ± 0.032	0.857 ± 0.14	0.973 ± 0.045	0.858 ± 0.079	1 (active)
CCOC(=O)[C@H](CCc1ccccc1)N[C@H]1CCc2ccccc2N(CC(=O)O)C1=O.Cl	1.07 ± 0.083	0.961 ± 0.17	0.987 ± 0.021	0.947 ± 0.054	0.935 ± 0.076	0.967 ± 0.14	0.999 (active)
CC(C)Cc1ccc(C(C)C(=O)O)cc1.NCCCC[C@H](N)C(=O)O (stereo not given)	1.11 ± 0.26	0.97 ± 0.05	0.963 ± 0.064	0.903 ± 0.032	1.47 ± 0.16	1.41 ± 0.18	0.536 (inactive)
CC(C)(C)C1CCC(OC(=O)CCC(=O)O)CC1 (stereo not given)	0.999 ± 0.16	0.931 ± 0.073	0.903 ± 0.087	1.07 ± 0.049	1.32 ± 0.21	1.32 ± 0.24	0.997 (active)
CCN(CC)CCOC(=O)C(c1ccccc1)C1CCCCC1.Cl (stereo not given)	1.04 ± 0.08	0.861 ± 0.076	0.878 ± 0.082	1.07 ± 0.033	1.31 ± 0.13	1.52 ± 0.18	0.948 (active)
Cc1sc(NC(=O)c2cc(Cl)ccc2[N+](=O)[O-])nc1-c1ccccc1	1 ± 0.064	1.08 ± 0.089	0.951 ± 0.034	0.983 ± 0.046	1.08 ± 0.055	1.08 ± 0.12	1 (active)
CCOc1ccc2nc(N(CCCN(C)C)C(=O)c3ccc(Br)s3)sc2c1.Cl	0.164 ± 0.014	0.836 ± 0.076	0.855 ± 0.13	0.406 ± 0.1	1.14 ± 0.071	0.533 ± 0.083	0.0434 (inactive)
CN1C2CCCC1CC(NC(=O)c1nn(C)c3ccccc13)C2.Cl (stereo not given)	0.712 ± 0.31	0.879 ± 0.044	0.984 ± 0.069	0.873 ± 0.034	1.13 ± 0.16	1.03 ± 0.19	0.998 (active)
CC(=O)N1CCC(C(=O)NC(Cn2nccn2)c2ccccc2)CC1 (stereo not given)	0.87 ± 0.05	1.06 ± 0.09	1.05 ± 0.082	1.04 ± 0.051	1.34 ± 0.25	1.56 ± 0.46	0.935 (active)
O=C(CCN1C(=O)c2cccc([N+](=O)[O-])c2C1=O)Nc1ccc(Cl)cc1	0.886 ± 0.073	1.02 ± 0.058	0.899 ± 0.077	0.848 ± 0.022	1.4 ± 0.16	1.14 ± 0.23	1.01 (active)
CCOc1ccc(N=Cc2c(Nc3ccc(OCC)cc3)nc3ccccn3c2=O)cc1	1.17 ± 0.13	0.984 ± 0.13	1.19 ± 0.17	0.855 ± 0.051	1.23 ± 0.14	1.41 ± 0.23	1.04 (active)
Cc1ccc(C(=O)c2ccc(CC(=O)O)n2C)cc1	0.949 ± 0.071	1.01 ± 0.064	1.02 ± 0.048	0.995 ± 0.086	0.993 ± 0.1	1.02 ± 0.092	1 (active)
Cc1ccccc1OCC(O)CO (stereo not given)	0.813 ± 0.22	1.08 ± 0.054	0.955 ± 0.07	0.93 ± 0.058	0.951 ± 0.13	1.02 ± 0.12	0.997 (active)
O=C(NCCN1CCOCC1)c1ccc(Cl)cc1	1.37 ± 0.2	1.13 ± 0.3	0.953 ± 0.055	0.95 ± 0.048	1.26 ± 0.43	1.01 ± 0.078	0.992 (active)
COC(=O)C1=CN(CC2CCCO2)C=C(C(=O)OC)C1c1ccccc1Cl (stereo not given)	1.67 ± 0.13	1.21 ± 0.069	2.32 ± 0.14	0.796 ± 0.051	0.845 ± 0.066	0.686 ± 0.043	0.982 (active)
Br.CC(=O)c1cccc(Nc2nc(-c3c(C)nc4cc(C)ccn34)cs2)c1	0.774 ± 0.051	1.16 ± 0.087	1.62 ± 0.095	0.691 ± 0.13	1.17 ± 0.06	2.65 ± 0.53	0.25 (inactive)
CC(C)(C)C1CCc2c(sc(NC(=O)c3cccs3)c2C(=O)N2CCCC2)C1 (stereo not given)	0.93 ± 0.073	1.06 ± 0.061	0.993 ± 0.13	0.984 ± 0.027	1.14 ± 0.12	1.03 ± 0.068	1.01 (active)
COc1ccc(N2CC(NC(=O)Nc3cccc(Cl)c3C)CC2=O)cc1OC (stereo not given)	0.89 ± 0.064	1 ± 0.085	1.01 ± 0.061	0.977 ± 0.074	1.1 ± 0.21	1.15 ± 0.45	0.973 (active)
O=C1C(CCS(=O)c2ccccc2)C(=O)N(c2ccccc2)N1c1ccccc1 (stereo not given)	0.833 ± 0.042	0.955 ± 0.076	0.954 ± 0.056	1.01 ± 0.068	1.22 ± 0.2	1.31 ± 0.44	1.02 (active)
CCc1nc(N)nc(N)c1-c1ccc(Cl)cc1	1.23 ± 0.11	1.07 ± 0.054	1.03 ± 0.054	0.941 ± 0.052	0.974 ± 0.07	0.865 ± 0.075	0.964 (active)
CC(Oc1ccc(Cl)cc1)C(=O)NCc1cccnc1 (stereo not given)	1.2 ± 0.11	0.981 ± 0.12	0.989 ± 0.096	1.05 ± 0.026	1.31 ± 0.17	1.17 ± 0.12	1.01 (active)
COc1ccccc1C1C(C(C)=O)=C(O)C(=O)N1CCN(C)C (stereo not given)	0.967 ± 0.054	1.07 ± 0.072	0.947 ± 0.057	0.958 ± 0.032	1.48 ± 0.24	1.25 ± 0.12	0.988 (active)
